Most compounds without a hit are left out; they make up all but 8.3% or so of the library.
Giardia killer: kills Giardia lamblia; AID 540267; activity change, % at 7.66 µM, hits read low; hit rate 0.15% among 340,000; Giardia lamblia trophozoite viability; in the data active = activity change below about -80%; inconclusive = between about -30% and that limit;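 also: parasites exposed to compound for two days anaerobically before the ATP read; % is scaled to controls: 0 for no effect and ±100 for the full control effect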
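Trophozoites 100 cells/well + cpd; 48 hrs, 37 deg C, anaerobic. ATPLite 1-Step added, 15-30 min RT, luminescence read (ATP-based viability).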
SW480 rereplic: DNA re-replication induction in SW480 cells; SW480 DNA re-replication, Hoechst DNA content imaging, 48 h; Potency, µM (doses to about 46.1 µM), without a hit: at the top dose re-replication activation, most hits filed as activators; hit rate 1.8% among 340,000; AID 624297; also: potency is read from the fitted curve at half-maximal effect; % of control where 0% means no effect; nearly all actives have a fitted effect of over 55% in size
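Cells (250 per well) received 23 nL compound or DMSO by pin tool and were kept 48 hr at 37 C, 5% CO2. Nuclei were then stained with Hoechst for 40 min and scanned for DNA content.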
BCR signal inh: chronic active BCR signaling inhibition; Potency, µM (titrated, usually from 46.1 µM), for the others: at the top dose activity change, negative = inhibition, actives largely listed as inhibitors; ABC-DLBCL IkBa-CBG/CBR reporter, luminescence ratio, 4 h; hit rate 0.05% among 340,000; active = well fitted inhibition curve with a large enough effect in the signal ratio, with a control signal flat, not every such curve was filed as active; inconclusive = small, poorly fitted or top-dose-only effect, or effect the other way, or a change in a side signal; the % refers to the signal ratio;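 also: potency is read from the fitted curve at half-maximal effect; plate controls were basal doxycycline-induced cells for no effect and cells given 10 µM MG132 for full effect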
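Cell line TMD8 (human ABC DLBCL), stably expressing tet-inducible CBG68-IkBa fusion and CBR; IMDM/0.5% FBS; cpd up to 46 uM; dox induction, 4 h, 37C/5% CO2; dual luminescence; green/red ratio; MG132 control.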
MCF10A rerep: inducers of DNA re-replication in MCF 10A breast cells. MCF 10A DNA re-replication, Hoechst nuclear intensity, 48 h. Potency, µM (series often up to 46.1 µM), for inactives: top-dose activity, positive = re-replication, actives largely listed as activators. hit rate 2.9% among 350,000; also: potency is read from the fitted curve at half-maximal effect; % of control where 0% means no effect; nearly all actives have a fitted effect of over 50% in size
RORgamma inh: inhibitors of mouse ROR gamma transcriptional activity. hit rate 5.4% among 310,000. Drosophila S2 Gal4-RORgamma UAS-luciferase reporter, 20 h. P51450. Potency, µM (series often up to 53.6 µM), without a hit: at the highest dose activity change, negative = inhibition, hits mostly inhibitors. AID 2551; also: potency is read from the fitted curve at half-maximal effect; % is scaled to controls: 0 for no effect and ±100 for the full control effect; nearly all actives have a fitted effect of over 60% in size
Target sequence (P51450 whole entry, looked up, the tested form may be a part): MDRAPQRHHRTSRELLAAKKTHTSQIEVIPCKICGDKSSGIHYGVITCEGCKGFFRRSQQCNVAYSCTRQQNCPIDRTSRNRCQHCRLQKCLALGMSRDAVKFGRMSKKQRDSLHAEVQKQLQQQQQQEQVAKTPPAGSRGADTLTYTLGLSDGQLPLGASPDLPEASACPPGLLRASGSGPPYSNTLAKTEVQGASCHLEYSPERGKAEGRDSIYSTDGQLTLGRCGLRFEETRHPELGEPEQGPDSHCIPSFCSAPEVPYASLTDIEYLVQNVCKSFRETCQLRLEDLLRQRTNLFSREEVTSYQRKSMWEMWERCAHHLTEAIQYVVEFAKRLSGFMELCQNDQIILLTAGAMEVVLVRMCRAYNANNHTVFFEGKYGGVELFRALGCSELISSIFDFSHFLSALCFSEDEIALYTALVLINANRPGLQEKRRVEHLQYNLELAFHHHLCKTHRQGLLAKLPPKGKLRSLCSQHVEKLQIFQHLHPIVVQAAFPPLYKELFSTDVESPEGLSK
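Luciferase reporter read in Schneider cells carrying Gal4-RORγ (mouse) and UAS-Photinus luciferase; cells given compound 1 h before 700 uM copper sulfate induction, then incubated 20 h at ambient temperature.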
VP16 counter: Gal4-VP16 reporter inhibition counter-screen; Drosophila S2 Gal4-VP16 UAS-luciferase, luminescence, 20 h; Potency, µM (titrated, usually from 53.6 µM), for the others: at the highest dose activity, negative = inhibition, actives largely listed as inhibitors; hit rate 3.5% among 310,000;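 also: Gal4-VP16 expression switched on by copper sulfate through the metallothionein promoter; potency is read from the fitted curve at half-maximal effect; % is scaled to controls: 0 for no effect and ±100 for the full control effect; nearly all actives have a fitted effect of over 50% in size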
Active calls of the source: *; [ ] = remark or other dose. Unless noted, calls follow the shape of the dose curve; as a rule, active = well fitted curve in the direction sought with a large enough effect; inconclusive = small, poorly fitted or top-dose-only effect, or another doubt; inactive = no such curve, though single readings can be large; an effect the other way counts as inactive or inconclusive.

CC(=O)N(C)c1ccc(NC(=S)Nc2ccc(C(C)C)cc2)cc1 was read as Giardia killer -5, SW480 rereplic 0%, BCR signal inh -2%, MCF10A rerep inconclusive, RORgamma inh 7.1µM* and VP16 counter 22µM*.
CC(C)(C)NC(=O)CCN(/N=C/c1ccc([N+](=O)[O-])o1)C1=NS(=O)(=O)c2ccccc21 was read as Giardia killer -92*, SW480 rereplic 13µM*, BCR signal inh -11%, MCF10A rerep 23µM*, RORgamma inh -17% and VP16 counter -21%.
COc1ccc(C2C=C3CNS(=O)(=O)C3CC2OC(=O)c2ccc(Cl)cc2)cc1 (centres undefined) was read as Giardia killer 33, RORgamma inh 33% and VP16 counter inconclusive.
Screening COC(=O)C(=O)/C=C(\O)c1c(C)cc(C)cc1C returned Giardia killer 4, SW480 rereplic -1%, BCR signal inh 1%, MCF10A rerep 3%, RORgamma inh 19% and VP16 counter -3%.
Cc1nccn1CC(=O)N/N=C/c1c[nH]c2ccccc12 was read as Giardia killer 28, SW480 rereplic 8%, BCR signal inh -2%, MCF10A rerep 0%, RORgamma inh 7% and VP16 counter 3%.
COc1ccc(C2CC(c3ccccc3)Oc3cc(C)c(Cl)c(C)c32)cc1 (centres undefined) was read as Giardia killer -3, RORgamma inh -7% and VP16 counter -2%.
O=[N+]([O-])c1ccc(C[n+]2cc(-c3ccc(Cl)c(Cl)c3)n3c2CCCCC3)cc1 was read as Giardia killer 37, SW480 rereplic -6%, BCR signal inh 0%, MCF10A rerep -2%, RORgamma inh 0.25µM* and VP16 counter -15%.
Cc1c(CCC(=O)O)c(=O)oc2cc3occ(-c4ccc(F)cc4)c3cc12 was read as Giardia killer 30, SW480 rereplic -5%, BCR signal inh inconclusive, MCF10A rerep 30%, RORgamma inh 2.8µM* and VP16 counter inconclusive.
`CCCCN=C1SC(C(=O)Nc2sc3c(c2C(=O)OC)CCC3)C(N)=C1C(=O)N1CCOCC1` (centres undefined) gave Giardia killer 11, SW480 rereplic 354% and MCF10A rerep 21µM*.
`Cc1ccc(-c2csc(NC(=S)NC(=O)/C=C/c3ccco3)n2)cc1` gave Giardia killer -26, SW480 rereplic 29%, BCR signal inh inconclusive, MCF10A rerep 1.6µM*, RORgamma inh inconclusive and VP16 counter inconclusive.
For CC(C)(C)c1cc(C(=O)/C=C/c2ccc(C(=O)O)cc2)cc(C(C)(C)C)c1 the results were RORgamma inh 7.1µM* and VP16 counter inconclusive.
CCCN1CCC(=O)N(CCO)CC1 was read as Giardia killer -10, SW480 rereplic -14%, BCR signal inh -6%, MCF10A rerep 0%, RORgamma inh -15% and VP16 counter 6%.
For Nc1cc2nn(-c3ccccc3)nc2cc1Cl the results were Giardia killer 3, SW480 rereplic inconclusive, BCR signal inh inconclusive, MCF10A rerep 18µM*, RORgamma inh -19% and VP16 counter -16%[10 µM].
`O=C(Nc1nc2ccccc2n1Cc1ccccc1)c1ccco1` gave Giardia killer 3, SW480 rereplic -5%, BCR signal inh 3%, MCF10A rerep 1%, RORgamma inh 2µM* and VP16 counter 2.5µM*.
`Cc1cc(NC(=O)c2ccccc2NS(=O)(=O)c2c(C)c(C)cc(C)c2C)no1` gave Giardia killer 9, SW480 rereplic 9.2µM*, BCR signal inh 1%, MCF10A rerep 12µM*, RORgamma inh 4% and VP16 counter -6%.
O=C(CCNC(=O)N1CC(=O)Nc2ccccc21)Nc1ccc(Br)cc1F was read as Giardia killer 2, SW480 rereplic 0%, BCR signal inh -3%, MCF10A rerep -18%, RORgamma inh -4% and VP16 counter 17%.
For S=c1[nH]nc(COc2ccc(Cl)cc2Cl)n1-c1ccccc1 the results were Giardia killer -5, SW480 rereplic 12%, BCR signal inh 1%, MCF10A rerep 0%, RORgamma inh -33%[1.91 µM] and VP16 counter 3.5µM*.
Screening CCC1=NN(C(=O)Cc2ccccc2)C(O)(c2ccncc2)C1 (centres undefined) returned Giardia killer -9, SW480 rereplic 0%, BCR signal inh inconclusive, MCF10A rerep -4%, RORgamma inh 0% and VP16 counter inconclusive.
COc1ccc2[nH]c3c(N4CCc5ccccc5C4)ncnc3c2c1 was read as Giardia killer 13, SW480 rereplic inconclusive, BCR signal inh inconclusive, MCF10A rerep 3.7µM*, RORgamma inh inconclusive and VP16 counter 13µM*.
For COCc1cc(C)nc(OCC(=O)N/N=C/c2ccc(O)cc2O)c1C#N the results were Giardia killer -9, SW480 rereplic inconclusive, BCR signal inh inconclusive, MCF10A rerep 19%, RORgamma inh -41% and VP16 counter -3%.
`COCCn1c(=S)[nH]c2cc(C(=O)N3CCc4ccccc43)ccc2c1=O` gave Giardia killer -1, SW480 rereplic -7%, BCR signal inh inconclusive, MCF10A rerep -1%, RORgamma inh 13µM* and VP16 counter inconclusive.
`Cc1ccc(-c2nc(C=Nc3ccc(O)cc3)c(O)o2)cc1` gave Giardia killer 2, SW480 rereplic 5.8µM*, BCR signal inh inconclusive, MCF10A rerep 15µM*, RORgamma inh -5% and VP16 counter 7%.
Screening COc1ccc(CN(C)C(=O)C23CC4CC(CC(C4)C2)C3)c(OC)c1 returned Giardia killer 9, SW480 rereplic inconclusive, BCR signal inh 12%, MCF10A rerep 13µM*, RORgamma inh -19% and VP16 counter -13%.
ON=C1c2cc(OCCN3CCCCC3)ccc2-c2ccc(OCCN3CCCCC3)cc21 was read as Giardia killer -2, SW480 rereplic 1%[9.22 µM], BCR signal inh 2%, MCF10A rerep 1%, RORgamma inh inconclusive and VP16 counter -11%.
`Nc1c(S(=O)(=O)c2ccccc2)c2nc3ccccc3nc2n1/N=C/c1cccc(O)c1` gave Giardia killer -2, SW480 rereplic 7%, BCR signal inh -5%, MCF10A rerep 0.92µM*, RORgamma inh -2% and VP16 counter -1%.

Assay outcomes: PubChem, National Center for Advancing Translational Sciences (NCATS)
